# Reference: PubChem BioAssay (NCATS)
# Results filed as inconclusive are left out. A call without a number means that no potency is given here. A number with no mark means an inactive call. Calls of active or inactive are those of the source. Calls come from the whole dose curve; as a rule, active = well fitted inhibition curve with a large enough effect; inconclusive = small, poorly fitted or top-dose-only effect; inactive = no such curve, though single readings can be large or run the other way.
# What was measured:
# [1] = tested on: Zika virus NS2B-NS3 protease (unlinked complex); test: Primary screen GU Rhodamine qHTS for Zika virus inhibitors: Unlinked NS2B-NS3 protease assay (AID 1347159); note: nearly all actives have a fitted effect of over 60% in size
# In short: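 Unlinked NS2B/NS3, 25 nM; Rhod110 peptide, 1.5 microM; compounds, up to 114 microM. Reaction run 15 min at RT in 10 mM Tris-HCl pH 8.0, 0.01% Tween 20; kinetic fluorescence change fitted with a 4-parameter Hill model.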
# [2] = tested on: Zika virus NS2B-NS3 protease (linked construct); test: Primary screen NINDS Rhodamine qHTS for Zika virus inhibitors (AID 1347160); note: nearly all actives have a fitted effect of over 55% in size
# In short: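 Single-chain NS2B-NS3 protease, 25 nM, pH 8.0; compounds preincubated 15 min. Activity: Rhodamine110 release from 1.5 microM substrate over 15 min, room temperature, data fitted to 4-parameter Hill.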
# Potency is the fitted concentration of half-maximal effect.
compound,measurement,setting,value
CCOC(=O)Nc1cc(-c2ccc(C)c(NS(C)(=O)=O)c2)nn2c(C)nnc12,Potency,[1],inactive
same,Potency,[2],inactive
FC(F)(F)c1ccc(Nc2nc(-c3c(C(F)(F)F)nc4ccccn34)cs2)cc1,Potency,[1],inactive
same,Potency,[2],inactive
C[C@@H]1O[C@@H](O[C@H]2[C@H](O)[C@@H](O)[C@H](OC3CCC4(C)C5CCC(C)(C(CO)OC6OC(CO)C(O)C(O)C6O)CC5=CCC4C3(C)C)O[C@@H]2CO)[C@H](O)[C@H](O)[C@H]1O (stereo not given in full),Potency,[1],inactive
same,Potency,[2],inactive
C/C=C/C=C/C(O)=C1\C(O)=C(C)C(=O)[C@@]2(C)OC(=O)[C@@](C)(NC(=O)/C=C/C(=O)O)[C@@H]12,Potency,[1],inactive
same,Potency,[2],inactive
Nc1nc2c(ncn2[C@@H]2O[C@H](CO)[C@@H](O)[C@H]2O)c(=O)[nH]1,Potency,[1],inactive
same,Potency,[2],inactive
CC1(C(=O)O)CCCC2(C)C3CCC4CC3(CCC12)CC4=O (stereo not given),Potency,[1],inactive
same,Potency,[2],inactive
CC(C)CC1NC(=O)C(C)NC(=O)C(CC(C)C)OC(=O)CCCNC1=O (stereo not given),Potency,[1],inactive
same,Potency,[2],inactive
CO[C@H]1C[C@@H]2CC[C@@H](C)[C@@](O)(O2)C(=O)C(=O)N2CCCC[C@H]2C(=O)O[C@H]([C@H](C)C[C@@H]2CC[C@@H](OP(C)(C)=O)[C@H](OC)C2)CC(=O)[C@H](C)/C=C(\C)[C@@H](O)[C@@H](OC)C(=O)[C@H](C)C[C@H](C)/C=C/C=C/C=C/1C,Potency,[1],inactive
same,Potency,[2],inactive
CCC(Nc1ncnc2nc[nH]c12)c1nc2cccc(F)c2c(=O)n1-c1ccccc1 (stereo not given),Potency,[1],inactive
same,Potency,[2],inactive
C=C(C(=O)O)C1CC(O)C2(C)CCCC(=C)C2C1 (stereo not given),Potency,[1],inactive
same,Potency,[2],inactive
C=C(C(=O)OC)C1C(O)CC2(C)C(O)CCC(=O)C2C1O (stereo not given),Potency,[1],inactive
same,Potency,[2],inactive
C/C=C/c1cc(OC)c2c(c1)[C@@H](C)[C@@H](c1ccc(O)c(OC)c1)O2,Potency,[1],inactive
same,Potency,[2],inactive
CC1=C(C(=O)O)/C(=C\CO[C@@H]2O[C@H](CO)[C@@H](O)[C@H](O)[C@H]2O)C(OC(=O)/C=C\c2ccc(O)cc2)C1 (stereo not given in full),Potency,[1],inactive
same,Potency,[2],inactive
C[C@@H]1O[C@@H](OC[C@H]2O[C@@H](Oc3cc(O)cc4c3C(=O)C(O)(Cc3ccc(O)cc3)O4)[C@H](O)[C@@H](O)[C@@H]2O)[C@H](O)[C@H](O)[C@H]1O (stereo not given in full),Potency,[1],inactive
same,Potency,[2],inactive
C[C@@H]1CN(Cc2ccccc2)C[C@H]1c1nc2c(cnn2C2CCOCC2)c(=O)[nH]1,Potency,[1],inactive
same,Potency,[2],inactive
C/C=C/C=C/C(=O)N1CC[C@]23c4ccccc4N[C@H]4N(C)c5cccc6c5[C@@]42CCN([C@H]6C2OC2(C)C)[C@H]13 (stereo not given in full),Potency,[1],inactive
same,Potency,[2],inactive
CCC(O)(C(=O)OCc1ccccc1NC(=O)CCC(=O)O)C(C)O (stereo not given),Potency,[1],inactive
same,Potency,[2],inactive
O=S(=O)(NCC1CC1)c1ccc(Nc2nccc(N3CCCc4cc(O)ccc43)n2)cc1,Potency,[1],39.8 µM (active)
same,Potency,[2],inactive
CC(=O)c1cc(C(=O)N[C@@H](C)Cn2ccc(-c3ccc(C#N)c(Cl)c3)n2)[nH]n1,Potency,[1],inactive
same,Potency,[2],inactive
COc1cc2ncnc(N3CCC(Oc4cnc5ccccc5n4)C3)c2cc1OC (stereo not given),Potency,[1],inactive
same,Potency,[2],inactive
O=C1C=CC(O)(/C=C/C(=O)OC[C@H]2O[C@@H](Oc3ccc(O)cc3)[C@H](O)[C@@H](O)[C@@H]2O)C=C1,Potency,[1],inactive
same,Potency,[2],inactive
C[C@]1(CO)CCC[C@]2(C)C3=C(CCC12)COC3 (stereo not given in full),Potency,[1],inactive
same,Potency,[2],inactive
Cc1cc(C)nc(NS(=O)(=O)c2ccc(NC(=S)NC(=O)COc3ccc(Br)cc3Cl)cc2)n1,Potency,[1],7.08 µM (active)
same,Potency,[2],15.8 µM (active)
O=C(OC[C@H]1O[C@H](O[C@]2(CO)O[C@H](CO)[C@@H](O)[C@@H]2O)[C@H](O)[C@@H](O)[C@@H]1O)c1ccccc1,Potency,[1],inactive
same,Potency,[2],inactive
CC(C)(O[C@@H]1O[C@H](CO)[C@@H](O)[C@H](O)[C@H]1O)C(OC(=O)/C=C\c1ccc(O)cc1)C(=O)OCc1ccc(O[C@@H]2O[C@H](CO)[C@@H](O)[C@H](O)[C@H]2O)cc1 (stereo not given in full),Potency,[1],inactive
same,Potency,[2],inactive
CC(C)(O)CC(CO)NC(=O)CC(O)CC(=O)Cc1ccccc1 (stereo not given),Potency,[1],inactive
same,Potency,[2],inactive
CN=C(N)NCCCCC/C=C(/C)CC(C)C1OC(=O)C(C)C(O)/C=C/C(C)C(O)CC(O)C(C)C(O)CCC(C)C(O)CC2(O)OC(CC(OC(=O)CC(=O)O)CC(O)CC(O)C(C)C(O)/C(C)=C/CCC1C)CC(O)C2O (stereo not given),Potency,[1],inactive
same,Potency,[2],inactive
CCN(CC)CCN(Cc1ccc(-c2ccc(C(F)(F)F)cc2)cc1)C(=O)Cn1c(SCc2ccc(F)cc2)nc(=O)c2c1CCC2,Potency,[1],inactive
same,Potency,[2],inactive
CC(C)C(C#N)O[C@@H]1O[C@H](CO[C@@H]2O[C@@H](C)[C@H](O)[C@@H](O)[C@H]2O)[C@@H](O)[C@H](O)[C@H]1O (stereo not given in full),Potency,[1],inactive
same,Potency,[2],inactive
CC[C@@H](O)C[C@@H]1C(C)=C[C@@H]2CCCC[C@@H]2[C@@]1(C)C(=O)O,Potency,[1],inactive
same,Potency,[2],inactive
Cc1cnc(NC(=O)Nc2cc(Br)c(C)cc2OCC2CNCCO2)cn1 (stereo not given),Potency,[1],inactive
same,Potency,[2],inactive
O=C1NC(=O)C(c2cn(-c3ccccc3)nc2-c2ccc(F)cc2)N1 (stereo not given),Potency,[1],inactive
same,Potency,[2],inactive
CC(C)c1cc(CNc2nc(Nc3cc(C4CC4)[nH]n3)cc(N3CCN(C)CC3)n2)on1,Potency,[1],inactive
same,Potency,[2],inactive
CCCN1CCN(c2ccc(C(=O)NC3(C(=O)NCC#N)CCCCC3)cc2)CC1,Potency,[1],inactive
same,Potency,[2],inactive
CC1(C)CC[C@]2(C(=O)O[C@@H]3O[C@H](CO)[C@@H](O)[C@H](O)[C@H]3O)CC[C@]3(C)C(=CCC4[C@@]5(C)CC[C@H](O[C@@H]6O[C@H](C(=O)O)[C@@H](O)[C@H](O)[C@H]6O)[C@@](C)(CO)C5CC[C@]43C)C2C1 (stereo not given in full),Potency,[1],inactive
same,Potency,[2],inactive
C[C@@H]1O[C@@H](O[C@@H]2[C@@H](O)[C@H](O[C@H]3[C@H](O[C@H]4CC[C@@]5(C)C(CC[C@]6(C)C5CC=C5[C@@H]7CC(C)(C)CC[C@]7(C(=O)O[C@@H]7O[C@H](CO)[C@@H](O)[C@H](O)[C@H]7O[C@@H]7O[C@@H](C)[C@H](O[C@@H]8O[C@@H](C)[C@H](O)[C@@H](O)[C@H]8O)[C@@H](O)[C@H]7O)CC[C@]56C)[C@@]4(C)CO)O[C@H](C(=O)O)[C@@H](O)[C@@H]3O)O[C@H](CO)[C@H]2O)[C@H](O)[C@H](O)[C@H]1O (stereo not given in full),"activity change, negative = inhibition",[1],22.9% [at 19.1 µM]
same,"activity change, negative = inhibition",[2],3.12% [at 10.7 µM]
CC(O)CCC1C(CO[C@@H]2O[C@H](CO)[C@@H](O)[C@H](O)[C@H]2O)CC(O)CC1(C)C (stereo not given in full),Potency,[1],inactive
same,Potency,[2],inactive
O=C(c1cc2c(cc1F)OC(c1ccc(F)cc1)(c1ccc(Cl)cc1Cl)O2)N1CCOCC1 (stereo not given),Potency,[1],inactive
same,Potency,[2],inactive
O=C(O)COCCN1CCN([C@H](c2ccccc2)c2ccc(Cl)cc2)CC1,Potency,[1],inactive
same,Potency,[2],inactive
CC(C)CC(=O)O[C@@H]1OC=C(CO[C@@H]2O[C@H](CO)[C@@H](O)[C@H](O)[C@H]2O)[C@H]2[C@@H]3O[C@H]3[C@@](O)(CO)[C@@H]12,Potency,[1],inactive
same,Potency,[2],inactive
C[C@@H](Oc1cc(-n2cnc3ccc(OC4CCN(C)CC4)cc32)sc1C(N)=O)c1ccccc1C(F)(F)F,Potency,[1],inactive
same,Potency,[2],inactive
CC(C)(C)NC(=O)[C@@H](c1cccnc1)N(C(=O)c1ccco1)c1ccc(C(C)(C)C)cc1,Potency,[1],inactive
same,Potency,[2],inactive
COc1cc(Br)c(S(=O)(=O)Nc2ccc(C(F)(F)F)c(O[C@@H]3CCN(C)C3)c2)cc1OC,Potency,[1],inactive
same,Potency,[2],inactive
COc1ccc(-c2cnc(-c3cccc4c3-c3ccccc3C4=O)o2)cc1,Potency,[1],inactive
same,Potency,[2],inactive
CNC12CC3C[C@@](C)(C1)C[C@](C)(C3)C2,Potency,[1],inactive
same,Potency,[2],inactive
COC1CC(O[C@H]2CC[C@@]3(C)C(=CC[C@]4(O)C3[C@H](OC(C)=O)[C@@H](OC(=O)c3ccccc3)[C@]3(C)[C@@H](C(C)=O)CC[C@@]34O)C2)OC(C)C1OC1CC(OC)C(OC2CC(OC)C(OC3OC(C)C(OC4OC(CO)C(O)C(O)C4O)C(OC)C3O)C(C)O2)C(C)O1 (stereo not given in full),"activity change, negative = inhibition",[1],25.7% [at 19.1 µM]
same,"activity change, negative = inhibition",[2],-1.64% [at 10.7 µM]
COC(=O)CC(O)CC(O)/C=C/c1c(C)ccc2c1C(O)CC(C)C2 (stereo not given),Potency,[1],inactive
same,Potency,[2],inactive
O=C(CCc1ccccc1)N1CCC(O)(Cn2cnc3cc(Cl)ccc3c2=O)CC1,Potency,[1],inactive
same,Potency,[2],inactive
COc1cc2ncnc(Nc3ccc(O)cc3)c2cc1OC,Potency,[1],inactive
same,Potency,[2],inactive
Cc1ccc(NC(=O)C(=O)NC2CC(C)(C)NC(C)(C)C2)cc1,Potency,[1],inactive
same,Potency,[2],inactive
CC1(C)CCC[C@]2(C)[C@H]3CC(=O)O[C@]3(C)CC[C@@H]12,Potency,[1],inactive
same,Potency,[2],inactive
CN(C)CCn1cc(S(=O)(=O)c2cccc(F)c2)c2cccnc21,Potency,[1],inactive
same,Potency,[2],inactive
COc1ccc(-c2ccc3c(N4CCOCC4)nc(N4CC(C)OC(C)C4)nc3n2)cc1CO (stereo not given),Potency,[1],inactive
same,Potency,[2],inactive
C/C=C(\C)C(=O)OCC1OC(OC2OC(COC(=O)/C(C)=C/C)C(OC3OC(CO)C(OC(=O)/C(C)=C/C)C(OC(=O)/C(C)=C/C)C3O)C(O)C2O)C(O)C(O)C1OC1OC(CO)C(OC(=O)/C(C)=C/C)C(OC(=O)/C(C)=C/C)C1O (stereo not given),Potency,[1],inactive
same,Potency,[2],inactive
CC1=CC(=O)CC2C1(O)CCC(C)C21CC(c2ccoc2)OC1=O (stereo not given),Potency,[1],inactive
same,Potency,[2],inactive
CC(C)c1nnc(-c2ccc(-c3ccccc3)nc2)n1-c1cccc2nonc12,Potency,[1],inactive
same,Potency,[2],inactive
CC1=CC(=O)CC(C)(CO)C1(O)/C=C/C(C)O[C@@H]1O[C@H](CO)[C@@H](O)[C@H](O)[C@H]1O (stereo not given in full),Potency,[1],inactive
same,Potency,[2],inactive
COc1c2c(c(C)c3c1C(=O)OC3)OC1(C)CC(O)C34OC(OC)(OC3(C)C)C(O)CC4(C)C1C2 (stereo not given),Potency,[1],inactive
same,Potency,[2],inactive
C=C1CCCC2(C)CC3(OC)OC(=O)C(C)=C3CC12 (stereo not given),Potency,[1],inactive
same,Potency,[2],inactive
CC1(C)CC[C@]23CO[C@@]4(CCC5[C@@]6(C)CC[C@H](O[C@@H]7OC[C@H](O[C@@H]8O[C@H](CO)[C@@H](O)[C@H](O)[C@H]8O)[C@H](O)[C@H]7O[C@@H]7O[C@H](CO)[C@@H](O[C@@H]8O[C@H](CO)[C@@H](O)[C@H](O)[C@H]8O)[C@H](O)[C@H]7O)[C@@](C)(CO)C6CC[C@@]5(C)[C@]4(C)C[C@H]2OC2OCC(O)C(O)C2O)C3C1 (stereo not given in full),"activity change, negative = inhibition",[1],15.7% [at 19.1 µM]
same,outcome,[2],inactive [at 10.7 µM]
